Compound activity from PubChem BioAssay.
TSHR ag – TSH receptor (human) agonism. P16473. HEK293-CNG-TSHR cells (CNG channel as cAMP sensor), membrane potential dye, cAMP. Potency, µM (top dose mostly 57.1 µM), inactives show at the highest dose activation, most hits filed as activators. 73,000 compounds, 0.48% hits; active = well fitted activation curve with a large enough effect in the main read-out, with a control signal flat, not every such curve was filed as active; inconclusive = small, poorly fitted or top-dose-only effect, or a change in a side signal; inactive = no such curve, though single readings can be large or run the other way; % of control where 0% means no effect;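 note: the control signal comes from parental cells without the receptor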
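HEK 293 cells stably expressing TSHR and a modified CNG channel, with CNG-only parental cells as counterscreen, were preloaded 60 min at room temperature with membrane potential dye containing 100 uM RO 20-1724. Compound exposure was 30 min, and depolarization was read as fluorescence at 590 nm.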
PK Bst – alters activity of Bacillus stearothermophilus pyruvate kinase | purified pyruvate kinase, luminescence ATP production; ribose 5-phosphate activator present at AC10 | 51,000 compounds, 1.2% hits | AID 361 | Potency, µM; in the data active = potency below about 11 µM; inconclusive = mostly about 12 µM to 25 µM;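 the screen sought inhibitors and activators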;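 note: scaled between full activation by ribose 5 phosphate and full inhibition by luteolin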
ERK AVP inh – vasopressin-driven ERK pathway inhibition; Potency, µM (titrated, usually from 57.5 µM), inactives show top-dose activity, negative = inhibition, actives largely listed as inhibitors; HEK293-V1b, vasopressin-stimulated pERK AlphaScreen; AID 995; 72,000 compounds, 0.99% hits; note: % is set by controls: 0 for no effect and ±100 for the full control effect; nearly all actives have a fitted effect of over 55% in size
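qHTS, compounds titrated on V1b-expressing HEK293 cells. Preincubation 30 min at 37C, vasopressin 25 nM for 5 min, lysis 10 min, bead incubation 5 hr at room temperature.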
Tau filament bind – tau filament binding; P10636; recombinant tau filaments, thioflavin S fluorescence, 15 h; filaments grown with octadecylsulfate alongside compound; Potency, µM (top dose mostly 57.1 µM), inactives show top-dose activity change, negative = inhibition; 71,000 compounds, 2% hits; AID 596;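 note: % is set by controls: 0 for no effect and ±100 for the full control effect; actives lower thioflavin S fluorescence by blocking filaments or displacing dye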
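His-tagged recombinant human tau (exons 2, 3, 10; 1 uM final) fibrillized with 30 uM sodium octadecylsulfate, 15 h at 37 C, in pH 7.4 HEPES buffer with 10 uM thioflavine S and 5 mM DTT. Reduced ThS fluorescence (450/510 nm) marks activity.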
HEK293 cAMP ctrl – raises cAMP in parental HEK293 cells, TSHR agonist counter-screen; parental HEK293 CNG cAMP sensor, membrane potential fluorescence; Potency, µM (titrated, usually from 57.1 µM), without a hit: at the top dose activation, usual class: activators; 73,000 compounds, 2.5% hits; AID 938; note: % of control where 0% means no effect; nearly all actives have a fitted effect of over 55% in size
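Parental HEK 293 cells stably expressing a modified CNG channel (no TSHR) report cAMP rise as membrane depolarization. Membrane potential dye with 100 uM RO 20-1724 was loaded for 60 min at room temperature, then compound added for 30 min; fluorescence read at 590 nm.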
FLuc inh – firefly luciferase inhibition; P08659; purified firefly luciferase, luminescence, 8 min; Potency, µM (series often up to 57.1 µM), for the others: at the top dose activity change, negative = inhibition, usual class: inhibitors; 72,000 compounds, 2.2% hits; note: % is set by controls: 0 for no effect and ±100 for the full control effect; nearly all actives have a fitted effect of over 40% in size
Target sequence (P08659 whole entry, looked up): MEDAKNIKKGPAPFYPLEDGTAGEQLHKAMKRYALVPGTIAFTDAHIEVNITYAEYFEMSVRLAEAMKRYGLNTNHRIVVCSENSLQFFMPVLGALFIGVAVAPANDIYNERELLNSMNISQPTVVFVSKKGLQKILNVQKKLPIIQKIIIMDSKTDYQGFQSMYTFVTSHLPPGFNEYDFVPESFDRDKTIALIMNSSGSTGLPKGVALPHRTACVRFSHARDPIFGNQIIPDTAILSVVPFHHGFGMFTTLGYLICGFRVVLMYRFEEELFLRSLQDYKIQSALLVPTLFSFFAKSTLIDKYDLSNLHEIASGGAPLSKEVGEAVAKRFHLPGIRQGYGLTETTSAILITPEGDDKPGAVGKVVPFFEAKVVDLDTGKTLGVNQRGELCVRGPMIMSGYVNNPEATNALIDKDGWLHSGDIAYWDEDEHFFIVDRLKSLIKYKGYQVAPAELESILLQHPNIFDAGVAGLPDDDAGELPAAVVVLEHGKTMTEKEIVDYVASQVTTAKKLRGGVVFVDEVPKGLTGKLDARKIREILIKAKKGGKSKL
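Here, luciferase activity is measured as luminescence following an 8 min room-temperature reaction at 10 uM ATP, pH 7.2. Every library sample is titrated.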
* hit, by the source's call; i = inactive; ? = inconclusive; nt = no result given; [ ] = dose if it differs, or a comment. The list is not random: actives were taken first. Their share in the collection is about 7.2%. Unless noted, calls come from the whole dose curve; as a rule, active = well fitted curve in the direction sought with a large enough effect; inconclusive = small, poorly fitted or top-dose-only effect, or another doubt; inactive = no such curve, though single readings can be large; an effect the other way counts as inactive or inconclusive. Potency is the fitted concentration of half-maximal effect.

SMILES	TSHR ag	PK Bst	ERK AVP inh	Tau filament bind	HEK293 cAMP ctrl	FLuc inh
Brc1ccc(C2=Nn3c(nnc3-c3n[nH]c4c3CCC4)SC2)cc1	?	>57	-7%	-16%	13µM*	1%
Cc1cccn2cc(CNc3ccccc3)nc12	0%	>57	-34%	-2%	5%	-18%
CC(c1ccco1)N(C(=O)c1cccs1)c1ccccn1 (stereo not given)	3%	>57	-3%	69%	4%	0%
COc1ccc(C(=O)Nc2cccc(C)c2)cc1	16%[11.4 µM]	nt	-20%	7%[11.4 µM]	11%[11.4 µM]	6.3µM*
N#CC1=C(N)Oc2n[nH]c(-c3ccccc3)c2C1c1ccncc1 (stereo not given)	12%	>57	-21%	-3%	7%	-2%
COc1ccc(OCc2cccc(C(=O)O)c2)cc1	4%	1.2*	17%	6%	6%	2µM*
O=S(=O)(Nc1ccc2c(c1)OCCO2)c1cccs1	?	4.2*	?	-16%	-53%	-25%
Cc1cccc(NC(=O)c2ccc(S(=O)(=O)N(C)C)cc2)n1	-7%	>57	0%	-3%	3%	-2%
O=C1c2ccccc2C(=O)N1CCCc1nc(-c2ccccn2)no1	-2%	>57	-1%	-4%	-1%	2%
CCOc1cccc(-c2nnc3sc(COc4ccc(C)cc4)nn23)c1	?	>57	-27%	41%	25µM*	0%
Cc1c(/N=C/c2ccco2)n(Cc2ccccc2)c2ccccc12	?	nt	13µM*	1.6µM*	?	0%
O=C(c1cccc(C(=O)N2CCN(Cc3ccccc3)CC2)c1)N1CCN(Cc2ccccc2)CC1	?	>57	?	1%	1.3µM*	1%
CC(=O)Nc1ccc2nc(-c3cccs3)[nH]c2c1	9%[11.4 µM]	nt	-2%	-15%[11.4 µM]	1%[11.4 µM]	16µM*
COc1ccc(Oc2ncc3nc(-c4cccs4)c(=O)n(Cc4cccs4)c3n2)cc1	?	nt	41%	?	?	1%[11.4 µM]
COc1ccc(CC(=O)Nc2cc(C)on2)cc1	4%	>57	-1%	-4%	2%	-3%
COc1ccc(OC)c(Nc2cc(C(=O)NCCCN3CCOCC3)c3ccccc3n2)c1	-5%[11.4 µM]	>57	-8%	10µM*	-19%	-1%
COC(=O)c1ccc(Oc2cc(C)nc(-n3nc(C)cc3C)n2)cc1	?	nt	?	19%	16µM*	2%
O=C(Nc1cccc(-c2nc3cc(Cl)ccc3o2)c1)C1CCCO1 (stereo not given)	3%	i	20µM*	35%	11%	-11%
COc1cccc(-c2nnc(SCC(=O)OC(C)C)n2N)c1	13µM*	?	-1%	4%	11%	5%
Cc1cccn2cc(CCNC(=O)c3ccc(Br)o3)nc12	?	nt	nt	-7%	32µM*	-1%
COc1cccc(-c2cncnc2NCc2ccc(OC)cc2OC)c1	?	nt	6%	-5%	16µM*	-1%[2.29 µM]
O=C1c2ccccc2C(O)N1Cc1ccco1 (stereo not given)	-4%	nt	-25%	6%	7%	-3%
CC(CCc1ccccc1)NC(=O)c1cc2sccc2n1C (stereo not given)	25µM*	nt	nt	nt	41%	nt
Nn1c(Nc2ccccc2)nc2ccccc2c1=O	-5%	nt	-8%	1%	8%	0%
N=C(N)SCc1cccc2c(=O)cc(-c3ccccc3)oc12	2%[11.4 µM]	nt	2%[11.5 µM]	-18%[11.4 µM]	1%[11.4 µM]	3%[11.4 µM]
SMILES	TSHR ag	PK Bst	ERK AVP inh	Tau filament bind	HEK293 cAMP ctrl	FLuc inh
CCc1ccc2c(-c3cccc(Cl)c3)nc(=O)n(CC)c2n1	?	nt	-28%	32µM*	?	2%
CC(=O)O[C@]12CC[N@+]3(C)CCCC[C@@H]3[C-]1Nc1ccccc12	1%[11.4 µM]	nt	-5%[11.5 µM]	10%[11.4 µM]	-8%[11.4 µM]	3%[11.4 µM]
CC1CCC2CC1C2(C)C (stereo not given)	-8%	nt	1%	-12%	5%	nt
O=C(CSc1nnc(CNC(=O)c2ccccc2F)o1)c1ccc(Cl)cc1	nt	nt	-6%	32µM*	16%	1%
S=C(Nc1ccc2c(c1)Cc1ccccc1-2)Nc1ccc2c(c1)Cc1ccccc1-2	-5%[11.4 µM]	nt	-2%[11.5 µM]	-17%[11.4 µM]	-3%[11.4 µM]	1%[11.4 µM]
CCN1C(=O)[C@H]2[C@H]3[C@H](O)[C@H](O)C/C(=N/OC)[C@@H]3CC[C@@H]2C1=O	-4%[11.4 µM]	nt	11%[11.5 µM]	nt	11%[11.4 µM]	2%[11.4 µM]
O=C(O)/C=C\[C@H](O)c1ccc(Cl)cc1	?	nt	-3%	3%	?	1%
CC(C)Oc1cccc(C(=O)Nc2ccccc2N2CCOCC2)c1	?	>57	-10%	-14%	?	-6%
O=C1CN2CCN(CC2)CC(=O)Nc2ccc(cc2)S(=O)(=O)c2ccc(cc2)NC(=O)CN2CCN(CC2)CC(=O)Nc2ccc(cc2)S(=O)(=O)c2ccc(cc2)N1	6%[11.4 µM]	nt	10%[11.5 µM]	69%[11.4 µM]	2%[11.4 µM]	0%[11.4 µM]
COc1ccc(CCNC(=O)CN2CCN(c3cccc(Cl)c3)CC2)cc1OC	?	>57	20µM*	-1%	?	3%
COC(=O)NC(/C(C(=O)OC)=C(\C)NCc1ccccc1)c1cccs1 (stereo not given)	?	nt	32%[11.5 µM]	nt	?	nt
O=S(=O)(c1ccccc1)N1CCC2(CCCN(c3ccccc3)C2)CC1	?	nt	16%	-5%	25µM*	0%[11.4 µM]
Cc1ccc(C(=O)Nc2ccc3c(c2)OCO3)o1	1%	nt	-19%	20µM*	-2%	13µM*
COc1ccc(-c2nnc3sc(COc4ccc(C)cc4)nn23)cc1	?	>11	9%	54%	20µM*	2%
CC(c1nnc(SCn2nnc3ccccc3c2=O)n1-c1ccc(Cl)cc1)N(C)C (stereo not given)	2%	>57	3%	-9%	3%	-1%
CC(=Nc1cccc(O)c1)c1sc2ccccc2c1O	nt	8.2*	nt	nt	nt	7.9µM*
Cn1cccc1Cc1nnc(SCC(=O)N2CCc3ccccc32)n1CCc1ccccc1	11%	nt	16µM*	80%	8%	1%
COCCn1c(SCc2csc(-c3ccccc3)n2)nc2ccccc21	?	>57	25µM*	4%	32µM*	-2%
CCn1c2ccccc2c2nnc(SCc3ccccc3)nc21	nt	nt	14%	-22%	13%	-2%
N#CCCCSc1nnc(-c2ccc(Cl)cc2)n1-c1ccccc1	?	nt	-25%	16%	25µM*	-2%
CSc1nc2ccc(NC(=O)C3CCCO3)cc2s1 (stereo not given)	0%	i	-10%	-8%	10%	25µM*
Cc1c(C(N)=O)sc(N)c1C(=O)OC(C)C	-8%	nt	-13%	12%	28%	0%
O=C(Nc1ncc2c(n1)CC(c1ccccc1)CC2=O)c1ccco1 (stereo not given)	3%	>57	-12%	-8%	6%	1%
COc1ccc(OC(=O)c2cc3ccccc3o2)cc1	nt	?	nt	nt	nt	7.9µM*
